GLD-1 RNA inh = GLD-1-TGE RNA interaction inhibition (C. elegans). inhibition, % at 5.96 µM. purified GLD-1 + fluorescein TGE RNA, fluorescence polarization. hit rate 0.44% among 320,000. Q17339;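 active = percent inhibition above a per-plate cutoff, the plate mean of test compounds plus 3 SD, cut at about 30% in these data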;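 note: 0% = DMSO wells with GLD-1 and probe and 100% = wells lacking GLD-1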
Target sequence (Q17339 whole entry, looked up): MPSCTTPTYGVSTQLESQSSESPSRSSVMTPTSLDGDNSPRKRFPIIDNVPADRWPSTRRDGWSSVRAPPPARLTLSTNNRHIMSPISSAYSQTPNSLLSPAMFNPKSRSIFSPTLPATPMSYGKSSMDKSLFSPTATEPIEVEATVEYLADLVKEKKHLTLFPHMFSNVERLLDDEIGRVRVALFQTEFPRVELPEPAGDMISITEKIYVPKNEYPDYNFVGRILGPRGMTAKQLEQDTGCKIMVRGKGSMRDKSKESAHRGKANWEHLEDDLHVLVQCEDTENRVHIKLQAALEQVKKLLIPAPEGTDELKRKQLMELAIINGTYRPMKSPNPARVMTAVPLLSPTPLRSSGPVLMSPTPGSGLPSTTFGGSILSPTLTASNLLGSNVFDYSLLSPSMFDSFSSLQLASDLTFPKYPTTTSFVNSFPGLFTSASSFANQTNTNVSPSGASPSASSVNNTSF
MEX-5 binding = C. elegans MEX-5 TCR-2 RNA binding activity | activity score (negative = inhibition of binding), % at 10 µM | hit rate 0.38% among 300,000 | MEX-5/FITC-TCR2 RNA binding, fluorescence polarization; hits give low values | Q9XUB2;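 active = inhibition past about -25% in most replicates, and total fluorescence under double the plate's negative control median, limit read from the data; inconclusive = replicates evenly split on the limit, or fluorescence at least double controls; inactive = too little inhibition in most replicates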;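 note: 0% = DMSO and -100% = 5 µM competing unlabeled TCR2 RNA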
Bcl-xL primary = Bcl-xL (human) inhibition. Q07817. GST-Bcl-xL / FITC-Bim BH3 peptide fluorescence polarization. inhibition, % at 10.9 µM. hit rate 0.7% among 320,000. AID 2129;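 active = inhibition above the mean of all tested compounds plus 3 SD, cutoff set per campaign, cut at about 30% in these data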;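 note: 0% = DMSO wells and 100% = unlabeled Bim-BH3 peptide competitor; inhibitors lower millipolarization by displacing the labeled peptide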
MCL1 BIM primary = inhibitors of human MCL1 binding to BIM-BH3 peptide | Q07820 | GST-MCL1 / FITC-Bim-BH3 fluorescence polarization | inhibition, % at 10.9 µM | hit rate 0.68% among 320,000 | AID 2057;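 active = inhibition above the mean inhibition of all tested compounds plus 3 SD, set per campaign, cut at about 40% in these data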;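 note: 0% = DMSO wells and 100% = unlabeled Bim-BH3 peptide control; higher means more loss of mP so more displacement of Bim peptide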
EBV gp42 block = EBV gp42 inhibition; AID 1085; inhibition, % (tested at 21.74 µM); Q1HVG2; hit rate 0.42% among 220,000; Fluorescence polarization binding assay, mP read-out; in the data active = inhibition above about 50%
Bcl-xL conf = counter-screen for MCL1 inhibitors: confirmation of human Bcl-xL inhibitors | inhibition, % at 10.9 µM | GST-Bcl-xL / FITC-Bim BH3 peptide FP binding | shares compounds with MCL1 BIM primary | hit rate 54% among 1,700;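 active = inhibition above a cutoff equal to the mean inhibition of all tested compounds plus 3 SD, cut at about 30% in these data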;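 note: 0% = DMSO wells and 100% = unlabeled Bim BH3 control peptide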
MCL1 inh confirm = MCL1-BIM-BH3 interaction inhibition, confirmation; shares compounds with MCL1 BIM primary; GST-MCL1 / FITC-Bim-BH3 fluorescence polarization; inhibition, % at 10.9 µM; hit rate 61% among 1,700;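 active = inhibition above the average of all tested compounds plus 3 SD, cut at about 40% in these data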;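 note: 0% = DMSO wells and 100% = unlabeled Bim-BH3 control peptide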
* marks the source's active call; other numbers are inactive results; ? = inconclusive; · = no result given. Sampled rows, rich in hits. Any-hit rate of the full collection: about 1.3%.

SMILES	GLD-1 RNA inh	MEX-5 binding	Bcl-xL primary	MCL1 BIM primary	EBV gp42 block	Bcl-xL conf	MCL1 inh confirm
O=C(Nc1ncc2c(n1)-c1ccccc1CC2)c1ccc(Cl)cc1	4	-4	3	9	0	·	·
Brc1ccc(C2=Nc3cccc4cccc(c34)N2)o1	0	-1	20	41*	-11	8	14
CCOC(=O)C1(CCCc2ccccc2)CCN(C(=O)CCOC)CC1	-2	-1	-2	-10	6	·	·
Nc1nnc(CC(=O)N/N=C/c2cc([N+](=O)[O-])cc(Br)c2O)s1	-1	?	8	44*	0	16	43*
CCCCC1=CC2=CC(=O)C(C)(OC(=O)c3ccco3)C(=O)C2=CO1 (stereo unspecified)	62*	-36*	43*	49*	·	33*	62*
COc1ccc(S(=O)(=O)c2c(N)n(Cc3ccco3)c3nc4ccccc4nc23)cc1	117*	-2	101*	105*	50*	22	31
O=Cc1ccc2noc(-c3ccc(F)cc3)c2c1	103*	?	101*	106*	151*	123*	163*
CCCc1cc(=O)oc2c3c(c(Cl)cc12)OCN(CCCO)C3	48*	-2	76*	89*	·	55*	82*
O=C(NCCCN1CCOCC1)C(C(=O)NCCCN1CCOCC1)c1ncc(C(F)(F)F)cc1Cl	5	1	8	3	-12	·	·
O=C(CN1CCN(c2ccc(O)cc2)CC1)NC(=O)NCc1ccco1	0	-1	16	18	3	·	·
CC1C2C(C)N(C)C(=O)N(C)C2N(C)C(=O)N1C (stereo unspecified)	41*	-40*	81*	85*	65*	74*	90*
O=C(CCc1nc2ccccc2c(=O)[nH]1)Nc1cc(Cl)ccc1N1CCCC1	-3	·	7	2	·	·	·
CCOc1ccccc1NC(=O)Cn1nnc(-c2ccc(OCC)c(OCC)c2)n1	11	0	0	1	10	·	·
COc1ccc2nc3ccccc3nc2c1NC(=O)c1ccc(Cl)cc1	-3	-31*	50*	104*	46	82*	105*
CCN(CC)c1ncnc2c1cnn2Cc1ccc(C)cc1	-6	-2	3	45*	·	8	9
Cc1ccc(NC(=S)Nc2ccc3nc(-c4ccccn4)c(-c4ccccn4)nc3c2)cc1C	103*	·	122*	151*	35	61*	62*
Cc1cc(=O)oc2c3c4c(cc12)OCCN4CCC3	-7	-15	60*	64*	65*	47*	41*
N#CC1=C(N)n2c(s/c(=C\c3ccco3)c2=O)=C(C#N)C1c1ccco1 (stereo unspecified)	7	-12	44*	55*	-3	104*	150*
Cc1ccc(-c2csc(-c3c[nH]c4ccccc34)n2)c(C)c1	8	1	4	89*	12	1	-1
COc1ccccc1N(CC(=O)NC1CCCC1)C(=O)c1csnn1	-3	1	3	69*	4	7	3
CC(C)c1ccc(/C=C2\NC(=S)N(Cc3cccnc3)C2=O)cc1	5	1	9	7	-9	·	·
Cc1cc(C)n2nc(S(=O)(=O)NC3CCCCC3)nc2n1	4	-2	8	4	1	·	·
CC(=O)C1=NOC2C(=O)N(c3ccc(Cl)cc3)C(=O)C12 (stereo unspecified)	-4	2	1	0	·	·	·
CCOC(=O)c1cnn(-c2nc(-c3cccc(F)c3)cs2)c1C(F)(F)F	9	-2	4	3	-7	·	·
c1ccc2oc(-c3ccc(Nc4nc(N5CCCC5)nc(N5CCOCC5)n4)cc3)nc2c1	0	-2	-5	-6	2	·	·
SMILES	GLD-1 RNA inh	MEX-5 binding	Bcl-xL primary	MCL1 BIM primary	EBV gp42 block	Bcl-xL conf	MCL1 inh confirm
Cc1c(C(=O)N2CCCCC2)c(S(=O)(=O)NCCc2ccc(S(N)(=O)=O)cc2)c(C)n1C	10	-3	0	-7	·	·	·
Cc1cccc(-n2c(O)c(C=Nc3ccc4c(c3)OCO4)c3ccccc3c2=O)n1	-62	-36*	26	40*	-78	0	-16
CCCCn1c(SCC(=O)Nc2ccc3c(c2)CCC3)nc2ccccc2c1=O	1	-1	4	0	-5	·	·
O=C1c2cccc3c([N+](=O)[O-])ccc(c23)C(=O)N1c1ccccn1	20	-8	25	24	16	·	·
O=C(NNc1ccc([N+](=O)[O-])cc1)Nc1ccccc1	3	0	3	6	·	·	·
Cc1cc(=O)oc(C)c1C(=O)Nc1ccc2ncccc2c1	-27	-19	100*	97*	72*	79*	82*
O=C(NNc1c2ccccc2nc2ccccc12)C12CC3CC(CC(C3)C1)C2	-5	0	5	3	-5	·	·
CCNc1cc(O)ccc1C	137*	·	138*	164*	·	73*	85*
CC1CC(C)CN(C(=O)C(C)N(C)CC(=O)Nc2ccccc2Cl)C1 (stereo unspecified)	4	·	3	-1	-32	·	·
COc1ccc(O)c(C(=O)c2coc(=N)c(C(=O)Nc3ccc(SC(F)F)cc3)c2)c1	-51	5	-10	-25	-13	·	·
Cc1nnc(SCC2=C(C(=O)O)N3C(=O)C(NC(=O)Cn4cnnn4)C3SC2)s1 (stereo unspecified)	9	0	15	12	·	·	·
O=C(CN(C(=O)CCC(=O)Nc1ccccn1)c1ccc2c(c1)OCO2)NCc1ccc(F)cc1	-2	-3	10	6	·	·	·
COc1cccc(CNC(=O)C2CCCN(S(=O)(=O)c3ccc4c(c3)C(C)(C)C(=O)N4C)C2)c1 (stereo unspecified)	2	-2	-2	-6	·	·	·
O=[N+]([O-])c1cc(Cl)cc(/C=N/n2cnnc2)c1O	-1	-1	5	8	8	·	·
COc1ccc(N2CCN(S(=O)(=O)c3cc4c(cc3C)N(C(C)=O)CCO4)CC2)cc1	1	-1	6	-5	·	·	·
COc1ccc(C(=O)/C=C/C(=O)N(Cc2ccccc2OC)C(C(=O)NC2CCCCC2)c2ccncc2)c(O)c1 (stereo unspecified)	4	0	9	7	-10	·	·
Cc1ccc(NC(=O)CC(C)c2ccccc2)cc1S(=O)(=O)N1CCOCC1 (stereo unspecified)	4	·	·	·	·	·	·
Cc1noc(C)c1CSCC(=O)Nc1cccc(C(F)(F)F)c1	9	·	·	·	·	·	·
Cc1ccnc(Nc2nc(-c3ccc(O)c(O)c3)cs2)c1	15	-1	29	42*	·	36*	42*
CCCSCC(=O)Nc1ncc2c(n1)-c1ccccc1CC2	21	-7	66*	62*	60*	71*	90*
CC(=O)c1cccc(NC(=O)C(C)OC(=O)c2cccc(-n3cnnn3)c2)c1 (stereo unspecified)	9	1	0	-3	·	·	·

Screens as filed in PubChem BioAssay.
